# Data as given in PubChem BioAssay AID588405 (Sanford-Burnham Center for Chemical Genomics, 2011).
# The whole screen tested about 360,000 compounds, of which about 6,200 (1.7%) were called active.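 Rule for the calls: active = inhibition of at least 50% at 20 µM; inactive = the rest.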 What follows is part of a selection rich in actives, with near analogues and random picks from the rest.
# Experiment: Peg3 promoter-driven luciferase inhibitors, primary screen, cell-based, HeLa, luciferase luminescence (AID 588405)
# Conditions: HeLa PEG-Prom luciferase reporter, overnight, at 20 µM, active compounds read high
row,SMILES,inhibition
1,COCc1c(C(=O)N/N=C\c2cccnc2)nnn1-c1nonc1N,10.8% (inactive)
2,CNC[C@H](CC1CCCCC1)NC[C@H](NCCC1CCCC1)[C@H](C)O,73.8% (active)
3,O=C(/C=C/c1ccc(Cl)cc1)Nc1ccc(Br)cn1,-33.7% (inactive)
4,S=c1nc2ccccc2c2nc(-c3cccnc3)[nH]n12,-35.9% (inactive)
5,O=C(O)CSc1c2c(nc3cc(C(=O)Nc4cccc(C(F)(F)F)c4)ccc13)CCCC2,13.5% (inactive)
6,Cc1ccc(C(=O)NCC(=O)O)s1,13.7% (inactive)
7,CC(C(=O)NC1CCS(=O)(=O)C1)N1C(=O)/C(=C/c2ccc(Cl)cc2)SC1=S (stereo not given),-7.3% (inactive)
8,C#Cc1ccc(NC(=O)C2(C)CCN2C(=O)Cc2ccc(-c3ccccc3)cc2)cc1 (stereo not given),20.8% (inactive)
9,CC(=O)Nc1cncc(-c2ccccc2CO)n1,7.63% (inactive)
10,Cc1cccc(-c2nc3ccc(C(=O)NCCN4CCN(C)CC4)cc3nc2-c2cccc(C)c2)c1,103% (active)
11,CCN(CC)S(=O)(=O)c1ccc(NC(=O)c2cnc(C)cn2)cc1,-6.33% (inactive)
12,Cc1c(NS(=O)(=O)c2cccc(C(=O)Nc3ccc(SC(F)F)cc3)c2)c(=O)n(-c2ccccc2)n1C,34.6% (inactive)
13,CC(=O)Nc1cccc(-c2ccnc3c2CC(C)(C(=O)NCc2ccccc2)O3)c1 (stereo not given),-22.6% (inactive)
14,O=C(N/N=C\c1cccnc1)c1cc(-c2ccccc2)nc2c(Cl)cccc12,32.6% (inactive)
15,COc1cc(NC(=O)c2[nH]cnc2C(N)=O)cc(C(=O)Nc2cccc(C(F)(F)F)c2)c1,101% (active)
16,COc1ccc(-c2csc(C(O)c3cccc(Cl)c3)n2)cn1 (stereo not given),-7.77% (inactive)
17,COc1ccc([N+](=O)[O-])cc1NCC(=O)c1ccc(C)cc1,-17.2% (inactive)
18,CCOc1ccc(-c2nc(N)ncc2-c2ccccc2OC)c(O)c1,1.53% (inactive)
19,CC(C)(C)c1ccc(Oc2ccc(N)cc2)cc1,76.7% (active)
20,O=C(O)c1ccccc1-c1cccc2nncn12,-2.07% (inactive)
21,C/C(CC(=O)Nc1cccc(C(F)(F)F)c1)=N\NC(=O)C(=O)NCC(C)C,-1.6% (inactive)
22,CCN1C(=O)[C@@H]2[C@@H]3CN(S(=O)(=O)c4ccccc4C)[C@@H](c4ccc(Cl)cc4)[C@@H]3C(=O)C[C@@H]2C1=O,-51.1% (inactive)
23,CCOC(=O)c1c(NC(=O)CCl)sc(C(=O)N(CC)CC)c1C,67.2% (active)
24,O=S1(=O)CC(N2CCN(c3ccccn3)CC2)CN1Cc1ccc(F)cc1 (stereo not given),10.9% (inactive)
25,Cc1cc(C(C)(C)C)cc(C)c1N,6.32% (inactive)
